Screening results as filed in PubChem BioAssay.
Rows were chosen to be rich in hits. Some 4.7% of all compounds tested hit in one or more screens of this group.
GDH-TPI counter-1: inhibits GDH-TPI coupling enzymes, artifact for Mtb FBA screen; GDH-TPI coupled enzyme counterscreen, NADH absorbance; inhibition, % at 4.8 µM; hit rate 1.2% among 360,000; AID 588335;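 further: 0% = DMSO wells and 100% = wells lacking the enzyme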
VHR inh abs: inhibitors of human VHR1 phosphatase (DUSP3); AID 1654; recombinant VHR phosphatase, pNPP absorbance; inhibition, % at 13.3 µM; hit rate 0.52% among 290,000; in the data active means inhibition above about 50%
CCHF vOTU inh: blocks the CCHF virus ovarian tumor domain protease. AID 651958. CCHFV vOTU protease, Pep-AMC fluorescence. hit rate 0.55% among 370,000. inhibition, % at 11.5 µM; further: 0% = vehicle wells with enzyme and 100% = no enzyme wells
RecA splice inh: Mtb RecA intein splicing inhibition; P9WHJ3; cell-free RecA intein splicing, fluorescence; inhibition, % (test concentration not listed); hit rate 0.75% among 290,000; in the data active means inhibition above about 30%;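 further: 0% = vehicle wells and 100% = reference inhibitor control wells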
Target sequence (P9WHJ3 whole entry, looked up, canonical isoform): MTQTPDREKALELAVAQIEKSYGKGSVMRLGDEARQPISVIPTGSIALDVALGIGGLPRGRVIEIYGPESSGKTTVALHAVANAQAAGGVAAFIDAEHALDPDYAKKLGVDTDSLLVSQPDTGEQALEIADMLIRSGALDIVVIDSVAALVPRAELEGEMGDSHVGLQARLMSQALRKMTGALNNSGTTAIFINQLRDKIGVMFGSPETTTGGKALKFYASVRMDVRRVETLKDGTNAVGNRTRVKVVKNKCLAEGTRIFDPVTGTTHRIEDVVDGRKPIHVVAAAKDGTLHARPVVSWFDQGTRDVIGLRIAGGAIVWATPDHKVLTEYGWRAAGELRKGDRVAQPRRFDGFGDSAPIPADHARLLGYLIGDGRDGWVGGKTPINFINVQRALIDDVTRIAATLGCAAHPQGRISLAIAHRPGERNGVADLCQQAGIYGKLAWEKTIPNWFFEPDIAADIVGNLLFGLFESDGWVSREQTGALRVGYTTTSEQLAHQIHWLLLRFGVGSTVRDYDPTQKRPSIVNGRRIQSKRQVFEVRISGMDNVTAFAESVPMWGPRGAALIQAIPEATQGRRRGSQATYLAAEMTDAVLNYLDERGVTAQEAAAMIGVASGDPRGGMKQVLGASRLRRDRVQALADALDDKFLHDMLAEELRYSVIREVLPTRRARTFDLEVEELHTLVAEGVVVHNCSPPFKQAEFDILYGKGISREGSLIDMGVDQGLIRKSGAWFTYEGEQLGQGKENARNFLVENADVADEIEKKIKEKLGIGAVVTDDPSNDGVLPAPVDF
Mtb FBA inh: inhibits M. tuberculosis FBA enzyme | purified M. tuberculosis FBA, fluorescence read-out | inhibition, % at 1 µM | hit rate 2.3% among 360,000 | AID 588726; in the data active means inhibition above about 27%;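 further: 0% = vehicle and 100% = reference inhibitor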
SARS 3CLpro inh: SARS-CoV 3CLpro protease inhibition. P0C6X7. recombinant SARS-CoV 3CLpro, quenched FRET peptide cleavage. inhibition, % at 6 µM. hit rate 0.14% among 290,000. AID 1706; in the data active means inhibition above about 12%
Mtb FBA inh conf: Mtb FBA inhibition, confirmed | inhibition, % at 1 µM | hit rate 78% among 5,600 | shares compounds with Mtb FBA inh | purified M. tuberculosis FBA, fluorescence read-out; in the data active means inhibition above about 27%;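 further: 0% = vehicle wells and 100% = reference inhibitor wells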
GDH-TPI counter-2: GDH-TPI inhibition counter-screen for FBA inhibitors; shares compounds with Mtb FBA inh; GDH-TPI coupled enzyme counterscreen, fluorescence; inhibition, % at 1 µM; hit rate 81% among 5,600; in the data active means inhibition above about 10%
GDH-TPI DR: counter-screen for M. tuberculosis FBA inhibitors: GDH-TPI dose response; shares compounds with Mtb FBA inh; GDH-TPI coupled enzyme assay, fluorescence, artifact counterscreen; IC50, µM; hit rate 79% among 170; AID 652145; call rule not given here
* = called active by the depositor; . = no result shown; + = active, no number. Unless noted, no stated cut-off is given here; in the data, active means inhibition above about 30%; inactive means the rest.

SMILES | GDH-TPI counter-1 | VHR inh abs | CCHF vOTU inh | RecA splice inh | Mtb FBA inh | SARS 3CLpro inh | Mtb FBA inh conf | GDH-TPI counter-2 | others
Cc1ccc(S(=O)(=O)/C(C#N)=C/c2c(N3CC(C)OC(C)C3)nc3ccccn3c2=O)cc1 (configuration not stated) | 9 | 27 | 7 | 3 | -3 | -3 | . | .
COc1ccccc1CNC(=O)N(CCc1c(C)[nH]c2ccccc12)Cc1cccs1 | . | . | 3 | . | . | . | . | .
CCn1c(=O)c(=O)[nH]c2cc(C(=O)NC3CC3)ccc21 | 11 | -10 | -8 | 3 | 2 | 0 | . | .
Cc1ccc(-n2nc3ccc(N)cc3n2)cc1C | 12 | 23 | -105 | -16 | 27* | -8 | 15 | 10 | GDH-TPI DR=1.5*
CCn1cc(S(=O)(=O)N2CCc3ccccc3C2)cn1 | 13 | 12 | -2 | -6 | 3 | 4 | . | .
Cc1cccc(C)c1NC(=O)C1(C)CN(S(C)(=O)=O)CC(=O)N1Cc1ccc2c(c1)OCO2 (configuration not stated) | . | . | 0 | . | . | . | . | .
COc1cc(C(=O)NCCCNc2nc3cc(C)cc(C)c3cc2C#N)cc(OC)c1OC | 14 | 27 | -3 | -13 | 32* | -6 | 85* | 55*
OC[C@@H]1CN(Cc2ccc(Cl)cc2)C[C@H](n2cnc3c(N4CCCC4)ncnc32)O1 | 12 | . | 4 | . | 5 | . | . | .
CCN(C(=O)COC(=O)CCCN1C(=O)c2cccc3cccc(c23)C1=O)C1CCS(=O)(=O)C1 (configuration not stated) | 17 | . | -7 | 0 | 33* | . | + | +
O=C(CCC1CCCN(C(=O)C2=CCCCC2)C1)N1CCN(c2ccccn2)CC1 (configuration not stated) | 5 | 26 | -2 | -2 | 7 | -2 | . | .
CC(C)CN(C(=O)COC(=O)c1ccccc1NCc1ccco1)c1c(N)n(Cc2ccccc2)c(=O)[nH]c1=O | -1 | . | -25 | 1 | 31* | . | 152* | 123*
Cc1ccc(S(=O)(=O)N2CCCC2C(=O)NCc2ccccc2F)cc1 (configuration not stated) | -5 | -17 | -16 | -1 | -3 | -1 | . | .
CC(=O)c1cccc(-c2ccnc3c2CC(C(=O)Nc2cccc(Oc4ccccc4)c2)O3)c1 (configuration not stated) | -12 | . | 15 | . | -3 | . | . | .
O=C1c2cccc(O)c2C(=O)c2c(O)cc(CO)cc21 | . | . | . | 0 | . | . | . | .
CC(C)NC(=O)C1(C)Cc2c(-c3ccc(N(C)C)cc3)ccnc2O1 (configuration not stated) | 12 | . | -18 | . | 38* | . | + | +
Nc1c(C(=O)Nc2nc3ccccc3s2)sc2nc(-c3cccs3)ccc12 | 35* | 21 | . | -8 | 52* | 1 | 123* | 114*
Cc1onc(-c2ccccc2)c1C(=O)Nc1ccncc1 | 5 | -16 | 8 | 0 | 1 | -3 | . | .
CCn1cc(C(=O)NCc2cccnc2)c(=O)c2cc(F)c(N3CCN(C(=O)c4ccco4)CC3)cc21 | 3 | 15 | -17 | 2 | 48* | 0 | 53* | 45*
CCc1ccc(CN2CCC(C(=O)Nc3ccc(Oc4ccccc4)nc3)CC2)o1 | 8 | -13 | 12 | 1 | 1 | -2 | . | .
CC1C(=O)N(Cc2cn(CC3CCCCC3)nn2)CCS(=O)(=O)N1Cc1ccc(-c2ccc(Cl)cc2)cc1 (configuration not stated) | 18 | . | . | . | 2 | . | . | .
O=S(=O)(Nc1cccc(-c2cn3c(n2)SCC3)c1)c1cccs1 | 0 | 29 | -2 | 1 | 32* | 1 | 98* | 96*
CCOC(=O)c1cn(C2CC2)c2c(F)c(NCCCN(C)C)c(F)cc2c1=O | 18 | . | -21 | 2 | 70* | . | 134* | 79*
COc1ccc(-c2ccc(C(=O)O)c(=O)[nH]2)cc1 | 13 | 26 | -76 | -5 | 71* | -5 | 106* | 81*
CC(O)Cn1nc([N+](=O)[O-])nc1N (configuration not stated) | 0 | 28 | 27 | -2 | 31* | -3 | 180* | 153*
CC(C)(C)c1nc(SCC(=O)NNC(=O)c2ccccc2)c2ccccc2n1 | -1 | 17 | 1 | 5 | 0 | 5 | . | .
SMILES | GDH-TPI counter-1 | VHR inh abs | CCHF vOTU inh | RecA splice inh | Mtb FBA inh | SARS 3CLpro inh | Mtb FBA inh conf | GDH-TPI counter-2 | others
COc1cc2nc(N3CCN(C(=O)C4COc5ccccc5O4)CC3)nc(N)c2cc1OC (configuration not stated) | 18 | -3 | -57 | 3 | 85* | 0 | 148* | 110*
N#CC(C#N)=C1NC(N)=C(C#N)C(c2ccccc2)=C1C#N | 33* | 26 | 12 | -22 | 71* | 4 | 86* | 74*
COc1cc2ccccc2cc1C(=O)OCC(=O)c1c(N)n(C)c(=O)n(C)c1=O | 6 | . | -24 | . | 28* | . | 178* | 142*
Cc1c(CCOC(=O)c2cc([N+](=O)[O-])cc([N+](=O)[O-])c2)sc[n+]1CC(=O)c1ccc(Br)cc1 | 0 | -19 | -5 | 14 | -4 | 2 | . | .
CCOC(=O)c1[nH]c2cc3c(cc2c1NC(=O)CN1CCc2ccccc2C1)OCO3 | 23 | 4 | 0 | 0 | 81* | 2 | 12 | 6 | GDH-TPI DR=1.3*
O=C(c1cc2c(=O)n3ccccc3nc2s1)N1CCN(Cc2ccc3c(c2)OCO3)CC1 | 10 | 1 | -99 | -10 | 96* | -2 | 22 | -6 | GDH-TPI DR=2.3*
CC/C(C)=N/N1C(=O)c2ccccc2NC1(C)CC (configuration not stated) | 9 | 9 | -42 | -4 | 38* | 6 | 115* | 127*
C#CCOCCOCCOCCNc1nc(N2CCN(C(=O)CCCCCCCCCCNC(=O)[C@H](CCCCN)n3cc(CCO)nn3)CC2)nc(N2CCN(C(=O)CCCCCCCCCCNC(=O)[C@H](CCCN=C(N)N)n3cc(C[C@@H](C)CC)nn3)CC2)n1 | 2 | . | . | . | -1 | . | . | .
COc1ccc(-n2nc3cc(C)c(NC(=S)NC(=O)c4ccccc4C)cc3n2)cc1 | 9 | 14 | -3 | 1 | 6 | -1 | . | .
CC(C)NC(=O)Nc1ccc2c(c1)C(=O)N([C@@H](C)CO)C[C@H](C)[C@H](CN(C)S(=O)(=O)c1ccccc1)OCCCC[C@H](C)O2 | 0 | . | 15 | . | -1 | . | . | .
COc1ccc(CCNC(=O)Cc2ccsc2)cc1 | -1 | 7 | -10 | 0 | -1 | 0 | . | .
Cc1ccc(-c2cc(C(=O)NCCCN3CCOCC3)c3ccccc3n2)cc1C | 7 | 20 | -31 | 1 | 66* | -3 | 70* | 70*
Cc1csc(=O)n1CC(=O)OC(C)C(=O)Nc1ccc(N(C)C)cc1 (configuration not stated) | 9 | . | -4 | . | 5 | . | . | .
O=C(Cn1c2ccccc2c(=O)c2ccccc21)Nc1cccc(F)c1 | 6 | 0 | -22 | . | 90* | 0 | 100* | 71*
CCc1ccc2[nH]c(=O)c(CN(CCCN3CCOCC3)C(=O)Nc3ccccc3)cc2c1 | 7 | 4 | 6 | 3 | 3 | -1 | . | .
Cc1cccc(S(=O)(=O)c2c(N)n(Cc3ccco3)c3nc4ccccc4nc23)c1 | 7 | 46 | -76 | -14 | 101* | -2 | 76* | 61*
COc1ccc(C2NC(=O)NC3=C2C(=O)CCC3)cc1 (configuration not stated) | -2 | 23 | -8 | 0 | 0 | 1 | . | .
